# Results published in PMC7826789 (International Journal of Molecular Sciences, 2021).
# Legend:
# [1] = test system: MAPK1
# [2] = test system: MAPK3
# [3] = test system: MAPK7
# [4] = test system: MAPK8
# [5] = test system: MARK3
# [6] = test system: MELK
# [7] = test system: MINK1
# [8] = test system: MKNK1
# [9] = test system: MKNK2
# [10] = test system: MLCK
# [11] = test system: MSK1
# [12] = test system: MTOR
# [13] = test system: MUSK
# [14] = test system: MYLK
# [15] = test system: NEK2
# [16] = test system: NEK3
compound,measurement,setting,value
Cc1cnc(Nc2ccc(F)cc2Cl)nc1-c1c[nH]c(C(=O)N[C@H](CO)c2cccc(Cl)c2)c1 [Vertex 11e],Kinases covered,[1],MAPK1
same,Kinases covered,[2],MAPK3
O=C1Nc2ccc(I)cc2C1=Cc1cc(Br)c(O)c(Br)c1 [GW305074X],Kinases covered,[2],MAPK3
CCOc1cc(C(=O)N2CCC(N3CCN(C)CC3)CC2)ccc1Nc1ncc2c(n1)N(C1CCCC1)c1ccccc1C(=O)N2C [ERK5-IN-1],Kinases covered,[3],MAPK7
CCOc1cc(N2CCC(O)CC2)ccc1Nc1ncc2c(n1)N(C)c1ccccc1C(=O)N2C [XMD8-92],Kinases covered,[3],MAPK7
CN(C)C/C=C/C(=O)Nc1ccc(C(=O)Nc2cccc(Nc3ncc(Cl)c(-c4c[nH]c5ccccc45)n3)c2)cc1 [THZ1],Kinases covered,[4],MAPK8
FC1=CC(C3=NC2=CC(OC)=C(OC)C=C2C(N[C@H]4[C@H]([C@](C)(O)C)CNC4)=N3)=C(O)C=C1.Cl.Cl [CCT241533],Kinases covered,[5],MARK3
CC(C)COC(=O)c1ccc2c(c1)/C(=C/Nc1ccc(S(N)(=O)=O)cc1)C(=O)N2 [GW416981X],Kinases covered,[6],MELK
NS(=O)(=O)c1ccc(N/N=C2\C(=O)Nc3ccc(C(=O)NCCc4c[nH]cn4)cc32)cc1 [GW300660X],Kinases covered,[6],MELK
Cc1ccc(-c2cc(-c3c[nH]nc3-c3ccccn3)ccn2)cc1 [GW684088],Kinases covered,[7],MINK1
COc1cc2ncnc(Nc3ccc(F)c(Cl)c3)c2cc1O[C@H]1CC[C@H](N)CC1 [BIBW3133BS],Kinases covered,[8],MKNK1
CCCc1cc(N2CCCN(C)CC2)nc2sc3c(N)ncnc3c12 [BI00604564],Kinases covered,[9],MKNK2
CNc1nc(Nc2ccc(C(=O)N3CCOCC3)cc2OC)nc2[nH]cc(Cl)c12 [JH-II-127],Kinases covered,[10],MLCK
CCn1c(-c2nonc2N)nc2cncc(CNC3CCNCC3)c21 [SB-747651A],Kinases covered,[11],MSK1
COc1ccc(-c2cc3c(C)nc(N)nc3n([C@H]3CC[C@H](O)CC3)c2=O)cn1 [PFE-PKIS 40],Kinases covered,[12],MTOR
COc1ccc(-c2cc3c(C)nc(N)nc3n([C@H]3CC[C@H](OCCO)CC3)c2=O)cn1 [PFE-PKIS 29],Kinases covered,[12],MTOR
Nc1ncnc2occ(-c3ccc(NC(=O)Nc4cc(C(F)(F)F)ccc4F)cc3)c12 [GW770249X],Kinases covered,[13],MUSK
CNC(=O)c1c(F)cccc1Nc1nc(Nc2cc3c(cc2OC)CCN3C(=O)CN(C)C)nc2[nH]ccc12 [GSK1838705],Kinases covered,[14],MYLK
C[C@@H](Oc1cc(-n2cnc3ccc(OC4CCN(C)CC4)cc32)sc1C(N)=O)c1ccccc1Cl [GSK579289A],Kinases covered,[15],NEK2
C[C@@H](Oc1cc(-n2cnc3ccc(CN4CCN(C)CC4)cc32)sc1C(N)=O)c1ccccc1C(F)(F)F [GSK461364],Kinases covered,[15],NEK2
CC(C)C(=O)N[C@@H]1CCN(C(=O)Nc2nc3c(s2)-c2nc(-c4ccccc4Cl)ncc2CC3)C1 [BI00047804],Kinases covered,[16],NEK3
